# Laboratory results taken from PubChem BioAssay (NCI).
# The panel holds about 83,000 compounds, 20% with a hit somewhere; the sample as a whole holds those more often.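 Compound tested at a single concentration for 48 hours in 96-well plates; a percent growth value below 10 was scored as active.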 Values without a mark were called inactive. Active and inactive are the calls of the source.
# System: MDA-MB-468 breast
# Assay: NCI-60 one-dose screen, 48 h (100 = growth as untreated, 0 = no growth, -100 = all killed)
# Conditions: 10 µM unless noted
row,Compound,growth
1,COc1cccc(Nc2nccc(Nc3ccc4[nH]ncc4c3)n2)c1,-45.5% (active)
2,C[C@]12CCC(=O)C=C1CC[C@H]1[C@@H]3C[C@@H](O)[C@](O)(C(=O)CO)[C@@]3(C)C[C@H](O)[C@@]12F,128%
3,CCOc1ccc(/C=C(\C#N)c2cc3ccccc3[nH]2)cc1,33.4%
